# Source: publication PMC7862700, “An all-to-all approach to the identification of sequence-specific readers for epigenetic DNA modifications on cytosine”
# Key:
# Assay in all cases: DAPPL (digital affinity profiling via proximity ligation, sequencing); 10 mM Tris-HCl pH 7.5, 50 mM NaCl, 1 mM DTT, 4% glycerol, room temperature, 30 min; GST-TFs on glutathione beads, 16-mer random dsDNA library, 0.1% formaldehyde crosslink after washing; high values mean tight binding
# [1] = biological target: T1, FLI1 (Homo sapiens, UniProt Q01543 1-452); conditions: protein: recombinant; tags: N-terminal GST; dsDNA, one strand shown
# T1 sequence: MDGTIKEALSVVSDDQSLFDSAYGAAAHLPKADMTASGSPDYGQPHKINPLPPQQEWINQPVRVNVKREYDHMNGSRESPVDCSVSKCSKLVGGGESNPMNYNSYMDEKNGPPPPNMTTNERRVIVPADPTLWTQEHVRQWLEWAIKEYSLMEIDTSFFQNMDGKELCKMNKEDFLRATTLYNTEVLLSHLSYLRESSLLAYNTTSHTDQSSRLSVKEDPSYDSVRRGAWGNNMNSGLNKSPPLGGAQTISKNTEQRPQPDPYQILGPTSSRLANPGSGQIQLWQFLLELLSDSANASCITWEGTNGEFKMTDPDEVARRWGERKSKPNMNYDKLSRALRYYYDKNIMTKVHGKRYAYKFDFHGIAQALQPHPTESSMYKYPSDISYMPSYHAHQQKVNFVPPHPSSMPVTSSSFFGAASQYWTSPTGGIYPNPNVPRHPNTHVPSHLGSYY
# Procedure, shortened: (§1)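 Human transcription factors were made in yeast as GST fusions, captured on glutathione beads and barcoded with DNA. With a tag-only sample included, the pool was incubated with 200 nmole of a random double-stranded 16-mer DNA library in Tris/NaCl/DTT/glycerol buffer at room temperature for 30 min, then crosslinked with 0.1% formaldehyde after washing, ligated by proximity, amplified and sequenced. For binding signal, each hexamer's read frequency for a factor is divided by its frequency for the tag-only sample.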
# [2] = biological target: T2, ELK1 (Homo sapiens, UniProt P19419 1-428); conditions: protein: recombinant; tags: N-terminal GST; dsDNA, one strand shown
# T2 sequence: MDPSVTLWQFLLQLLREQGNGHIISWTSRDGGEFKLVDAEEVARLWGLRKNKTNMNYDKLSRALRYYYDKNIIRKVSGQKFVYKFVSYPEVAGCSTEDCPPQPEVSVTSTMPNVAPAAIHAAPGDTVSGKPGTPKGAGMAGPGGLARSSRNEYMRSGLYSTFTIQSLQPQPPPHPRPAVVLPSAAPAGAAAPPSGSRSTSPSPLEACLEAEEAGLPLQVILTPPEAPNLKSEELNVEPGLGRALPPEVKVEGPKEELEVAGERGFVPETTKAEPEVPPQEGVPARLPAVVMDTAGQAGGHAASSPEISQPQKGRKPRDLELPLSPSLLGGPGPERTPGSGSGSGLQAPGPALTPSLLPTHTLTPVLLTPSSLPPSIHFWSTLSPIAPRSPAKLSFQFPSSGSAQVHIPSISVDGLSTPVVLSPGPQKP
# Procedure, shortened: as §1
# [3] = biological target: T3, GABPA (Homo sapiens, UniProt Q06546 1-454); conditions: protein: recombinant; tags: N-terminal GST; dsDNA, one strand shown
# T3 sequence: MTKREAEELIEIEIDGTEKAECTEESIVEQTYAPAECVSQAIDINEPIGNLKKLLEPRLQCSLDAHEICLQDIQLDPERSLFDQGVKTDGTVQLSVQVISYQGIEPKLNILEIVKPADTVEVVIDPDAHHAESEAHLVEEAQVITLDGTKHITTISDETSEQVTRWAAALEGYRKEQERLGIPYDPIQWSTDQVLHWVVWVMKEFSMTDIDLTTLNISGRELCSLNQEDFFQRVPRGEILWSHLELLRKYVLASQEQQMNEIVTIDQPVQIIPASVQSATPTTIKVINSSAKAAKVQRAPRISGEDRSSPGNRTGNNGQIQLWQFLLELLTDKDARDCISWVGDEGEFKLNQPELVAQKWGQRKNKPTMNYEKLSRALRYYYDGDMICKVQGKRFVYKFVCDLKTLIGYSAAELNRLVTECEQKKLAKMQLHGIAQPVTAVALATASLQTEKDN
# Procedure, shortened: as §1
# [4] = biological target: T4, ERG (Homo sapiens, UniProt P11308 1-479); conditions: protein: recombinant; tags: N-terminal GST; dsDNA, one strand shown
# T4 sequence: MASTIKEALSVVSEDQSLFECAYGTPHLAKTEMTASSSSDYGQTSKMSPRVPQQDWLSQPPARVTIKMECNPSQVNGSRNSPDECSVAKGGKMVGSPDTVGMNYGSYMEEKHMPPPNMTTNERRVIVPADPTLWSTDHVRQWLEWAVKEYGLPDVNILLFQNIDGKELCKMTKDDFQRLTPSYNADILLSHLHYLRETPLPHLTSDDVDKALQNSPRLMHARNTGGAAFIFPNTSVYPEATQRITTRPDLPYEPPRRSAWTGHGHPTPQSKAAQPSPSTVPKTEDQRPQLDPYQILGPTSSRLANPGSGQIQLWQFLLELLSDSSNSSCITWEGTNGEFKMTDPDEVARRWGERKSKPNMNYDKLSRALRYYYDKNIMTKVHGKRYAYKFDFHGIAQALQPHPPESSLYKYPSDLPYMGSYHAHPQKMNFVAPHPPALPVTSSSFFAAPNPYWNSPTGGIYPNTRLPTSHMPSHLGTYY
# Procedure, shortened: as §1
# [5] = biological target: ELF1 (Homo sapiens, UniProt P32519 1-619); conditions: protein: recombinant; tags: N-terminal GST; dsDNA, one strand shown
# Procedure, shortened: as §1
# [6] = biological target: T5, EHF (Homo sapiens, UniProt Q9NZC4 1-300); conditions: protein: recombinant; tags: N-terminal GST; dsDNA, one strand shown
# T5 sequence: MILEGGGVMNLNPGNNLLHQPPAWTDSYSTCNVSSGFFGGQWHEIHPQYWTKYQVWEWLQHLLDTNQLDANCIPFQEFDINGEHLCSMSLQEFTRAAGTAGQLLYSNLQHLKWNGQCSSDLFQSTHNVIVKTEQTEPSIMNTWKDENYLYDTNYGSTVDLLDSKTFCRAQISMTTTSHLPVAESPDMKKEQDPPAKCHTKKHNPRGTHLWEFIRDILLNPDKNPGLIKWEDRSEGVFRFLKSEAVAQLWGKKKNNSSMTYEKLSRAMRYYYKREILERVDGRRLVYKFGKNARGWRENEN
# Procedure, shortened: as §1
# [7] = biological target: SPI1 (Homo sapiens, UniProt P17947 1-270); conditions: protein: recombinant; tags: N-terminal GST; dsDNA, one strand shown
# Procedure, shortened: as §1
# [8] = biological target: SPIB (Homo sapiens, UniProt Q01892 1-262); conditions: protein: recombinant; tags: N-terminal GST; dsDNA, one strand shown
# Procedure, shortened: as §1
# [9] = biological target: T6, ELK3 (Homo sapiens, UniProt P41970 1-407); conditions: protein: recombinant; tags: N-terminal GST; dsDNA, one strand shown
# T6 sequence: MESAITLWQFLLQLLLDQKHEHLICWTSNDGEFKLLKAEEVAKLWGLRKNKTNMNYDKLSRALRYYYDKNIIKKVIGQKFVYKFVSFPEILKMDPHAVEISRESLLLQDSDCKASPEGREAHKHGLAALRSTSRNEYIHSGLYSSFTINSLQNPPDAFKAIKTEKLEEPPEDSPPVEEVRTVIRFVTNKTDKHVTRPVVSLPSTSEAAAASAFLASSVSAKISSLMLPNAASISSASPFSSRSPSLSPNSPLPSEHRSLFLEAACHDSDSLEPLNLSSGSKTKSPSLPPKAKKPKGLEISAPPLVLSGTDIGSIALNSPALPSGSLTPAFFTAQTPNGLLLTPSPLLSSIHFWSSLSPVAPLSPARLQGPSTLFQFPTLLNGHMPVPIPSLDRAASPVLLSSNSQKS
# Procedure, shortened: as §1
# [10] = biological target: T7, FEV (Homo sapiens, UniProt Q99581 1-238); conditions: protein: recombinant; tags: N-terminal GST; dsDNA, one strand shown
# T7 sequence: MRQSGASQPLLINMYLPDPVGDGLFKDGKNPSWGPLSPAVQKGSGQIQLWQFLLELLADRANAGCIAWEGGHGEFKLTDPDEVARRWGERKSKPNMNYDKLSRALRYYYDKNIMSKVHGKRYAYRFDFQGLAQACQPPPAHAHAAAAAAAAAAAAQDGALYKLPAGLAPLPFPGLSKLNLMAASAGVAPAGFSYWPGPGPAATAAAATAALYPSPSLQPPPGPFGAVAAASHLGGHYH
# Procedure, shortened: as §1
# [11] = biological target: ETV5 (Homo sapiens, UniProt P41161 1-510); conditions: protein: recombinant; tags: N-terminal GST; dsDNA, one strand shown
# Procedure, shortened: as §1
# [12] = biological target: HSF1 (Homo sapiens, UniProt Q00613 1-529); conditions: protein: recombinant; tags: N-terminal GST; chain copies: 3; dsDNA, one strand shown
# Procedure, shortened: as §1
# [13] = biological target: T8, SPIC (Homo sapiens, UniProt Q8N5J4 1-248); conditions: protein: recombinant; tags: N-terminal GST; dsDNA, one strand shown
# T8 sequence: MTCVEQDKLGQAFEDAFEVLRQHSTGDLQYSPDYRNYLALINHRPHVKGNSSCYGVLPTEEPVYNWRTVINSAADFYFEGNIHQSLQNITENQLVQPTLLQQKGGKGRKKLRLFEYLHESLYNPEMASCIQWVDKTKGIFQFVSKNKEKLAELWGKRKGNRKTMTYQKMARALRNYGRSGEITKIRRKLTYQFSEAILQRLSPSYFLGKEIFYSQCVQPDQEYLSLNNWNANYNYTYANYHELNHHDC
# Procedure, shortened: as §1
# [14] = biological target: ELF4 (Homo sapiens, UniProt Q99607 1-663); conditions: protein: recombinant; tags: N-terminal GST; dsDNA, one strand shown
# Procedure, shortened: as §1
# [15] = biological target: T9, ELK4 (Homo sapiens, UniProt P28324-2 1-405); conditions: protein: recombinant; tags: N-terminal GST; dsDNA, one strand shown
# T9 sequence: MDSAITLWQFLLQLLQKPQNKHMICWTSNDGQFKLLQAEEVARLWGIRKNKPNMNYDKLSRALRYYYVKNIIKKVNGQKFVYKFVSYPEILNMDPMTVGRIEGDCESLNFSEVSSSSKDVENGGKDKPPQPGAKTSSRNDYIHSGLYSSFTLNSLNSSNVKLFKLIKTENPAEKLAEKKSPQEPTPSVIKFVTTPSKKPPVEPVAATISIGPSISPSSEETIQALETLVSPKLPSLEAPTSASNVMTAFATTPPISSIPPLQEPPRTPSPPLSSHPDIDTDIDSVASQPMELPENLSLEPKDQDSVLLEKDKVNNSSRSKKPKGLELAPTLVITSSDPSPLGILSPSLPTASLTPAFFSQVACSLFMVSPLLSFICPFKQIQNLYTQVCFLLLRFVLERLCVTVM
# Procedure, shortened: as §1
# [16] = biological target: T10, ETV2 (Homo sapiens, UniProt O00321 1-342); conditions: protein: recombinant; tags: N-terminal GST; dsDNA, one strand shown
# T10 sequence: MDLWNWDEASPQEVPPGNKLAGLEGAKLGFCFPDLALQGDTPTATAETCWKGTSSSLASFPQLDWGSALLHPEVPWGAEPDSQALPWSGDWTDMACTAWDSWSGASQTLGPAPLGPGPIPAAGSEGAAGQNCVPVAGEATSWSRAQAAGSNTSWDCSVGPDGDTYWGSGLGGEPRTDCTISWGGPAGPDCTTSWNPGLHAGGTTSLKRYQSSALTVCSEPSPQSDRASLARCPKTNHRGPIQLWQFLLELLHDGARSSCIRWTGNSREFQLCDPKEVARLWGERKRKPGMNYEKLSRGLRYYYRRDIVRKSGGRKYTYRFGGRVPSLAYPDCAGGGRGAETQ
# Procedure, shortened: as §1
# [17] = biological target: T11, ELF3 (Homo sapiens, UniProt P78545 1-371); conditions: protein: recombinant; tags: N-terminal GST; dsDNA, one strand shown
# T11 sequence: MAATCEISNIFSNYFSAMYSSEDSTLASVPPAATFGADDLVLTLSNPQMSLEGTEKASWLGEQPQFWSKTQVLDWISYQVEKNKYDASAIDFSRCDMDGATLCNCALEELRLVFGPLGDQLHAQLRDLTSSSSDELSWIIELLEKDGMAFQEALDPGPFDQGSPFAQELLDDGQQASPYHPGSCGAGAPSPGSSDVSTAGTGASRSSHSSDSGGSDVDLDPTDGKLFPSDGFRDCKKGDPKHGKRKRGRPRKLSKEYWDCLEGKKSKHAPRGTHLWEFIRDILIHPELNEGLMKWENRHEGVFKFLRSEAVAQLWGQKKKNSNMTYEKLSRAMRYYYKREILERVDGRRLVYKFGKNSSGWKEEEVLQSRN
# Procedure, shortened: as §1
# [18] = biological target: CRX (Homo sapiens, UniProt O43186 1-299); conditions: protein: recombinant; tags: N-terminal GST; dsDNA, one strand shown
# Procedure, shortened: as §1
# [19] = biological target: ETV1 (Homo sapiens, UniProt P50549 1-477); conditions: protein: recombinant; tags: N-terminal GST; dsDNA, one strand shown
# Procedure, shortened: as §1
# Chain of ETV5 (P41161 whole entry): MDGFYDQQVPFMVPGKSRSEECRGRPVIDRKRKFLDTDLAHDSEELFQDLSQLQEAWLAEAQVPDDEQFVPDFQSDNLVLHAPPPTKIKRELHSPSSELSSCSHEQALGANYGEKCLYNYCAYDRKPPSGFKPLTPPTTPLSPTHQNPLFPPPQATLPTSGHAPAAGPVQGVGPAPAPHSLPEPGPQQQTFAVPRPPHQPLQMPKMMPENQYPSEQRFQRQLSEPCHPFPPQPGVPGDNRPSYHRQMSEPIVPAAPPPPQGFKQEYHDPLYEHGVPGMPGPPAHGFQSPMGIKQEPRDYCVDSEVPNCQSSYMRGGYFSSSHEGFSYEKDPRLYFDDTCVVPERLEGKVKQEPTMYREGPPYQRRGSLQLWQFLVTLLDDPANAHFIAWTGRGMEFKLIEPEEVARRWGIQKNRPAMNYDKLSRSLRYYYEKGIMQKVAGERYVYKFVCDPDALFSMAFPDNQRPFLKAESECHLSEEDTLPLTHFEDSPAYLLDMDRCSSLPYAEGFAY
# Chain of ELF1 (P32519 whole entry): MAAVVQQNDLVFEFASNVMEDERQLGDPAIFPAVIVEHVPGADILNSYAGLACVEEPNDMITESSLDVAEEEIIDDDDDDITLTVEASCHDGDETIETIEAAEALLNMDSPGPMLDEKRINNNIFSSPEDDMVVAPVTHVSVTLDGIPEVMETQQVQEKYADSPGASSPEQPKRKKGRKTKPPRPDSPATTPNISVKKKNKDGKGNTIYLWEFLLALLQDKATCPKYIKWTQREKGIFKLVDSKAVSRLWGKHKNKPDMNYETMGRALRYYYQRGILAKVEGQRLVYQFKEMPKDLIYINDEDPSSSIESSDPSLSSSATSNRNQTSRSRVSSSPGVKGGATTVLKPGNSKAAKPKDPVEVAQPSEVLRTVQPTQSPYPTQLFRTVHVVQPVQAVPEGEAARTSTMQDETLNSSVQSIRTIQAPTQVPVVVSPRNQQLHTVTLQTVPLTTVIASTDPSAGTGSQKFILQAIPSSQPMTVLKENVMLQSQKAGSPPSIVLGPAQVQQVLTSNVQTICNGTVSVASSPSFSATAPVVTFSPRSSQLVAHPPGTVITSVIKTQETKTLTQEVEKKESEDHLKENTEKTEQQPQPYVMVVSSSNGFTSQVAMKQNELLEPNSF
# Chain of ELF4 (Q99607 whole entry): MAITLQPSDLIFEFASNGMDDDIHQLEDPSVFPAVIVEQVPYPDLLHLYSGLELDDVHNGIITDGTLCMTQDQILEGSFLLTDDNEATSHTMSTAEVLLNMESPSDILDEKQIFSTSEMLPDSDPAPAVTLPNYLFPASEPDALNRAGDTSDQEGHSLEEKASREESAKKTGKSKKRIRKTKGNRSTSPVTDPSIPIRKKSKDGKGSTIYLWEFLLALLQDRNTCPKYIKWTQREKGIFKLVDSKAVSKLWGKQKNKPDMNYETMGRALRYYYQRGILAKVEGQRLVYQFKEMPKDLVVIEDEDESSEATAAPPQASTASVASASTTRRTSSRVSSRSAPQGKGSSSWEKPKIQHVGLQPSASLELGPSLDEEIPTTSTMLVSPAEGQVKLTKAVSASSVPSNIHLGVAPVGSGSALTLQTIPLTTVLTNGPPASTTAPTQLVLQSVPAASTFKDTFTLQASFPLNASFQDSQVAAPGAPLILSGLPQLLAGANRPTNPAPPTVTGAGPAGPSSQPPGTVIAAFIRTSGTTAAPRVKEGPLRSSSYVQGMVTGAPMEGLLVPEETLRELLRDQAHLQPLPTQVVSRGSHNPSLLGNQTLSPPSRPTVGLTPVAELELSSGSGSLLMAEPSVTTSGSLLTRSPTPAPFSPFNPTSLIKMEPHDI
# Chain of CRX (O43186 whole entry): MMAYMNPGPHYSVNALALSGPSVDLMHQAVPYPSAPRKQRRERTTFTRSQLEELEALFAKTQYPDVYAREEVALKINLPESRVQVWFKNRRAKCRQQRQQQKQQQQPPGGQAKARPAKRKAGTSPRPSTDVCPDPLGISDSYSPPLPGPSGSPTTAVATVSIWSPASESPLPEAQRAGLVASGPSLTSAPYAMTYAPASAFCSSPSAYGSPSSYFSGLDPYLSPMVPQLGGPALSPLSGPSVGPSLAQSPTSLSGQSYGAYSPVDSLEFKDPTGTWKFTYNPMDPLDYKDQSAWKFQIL
# Chain of ETV1 (P50549 whole entry): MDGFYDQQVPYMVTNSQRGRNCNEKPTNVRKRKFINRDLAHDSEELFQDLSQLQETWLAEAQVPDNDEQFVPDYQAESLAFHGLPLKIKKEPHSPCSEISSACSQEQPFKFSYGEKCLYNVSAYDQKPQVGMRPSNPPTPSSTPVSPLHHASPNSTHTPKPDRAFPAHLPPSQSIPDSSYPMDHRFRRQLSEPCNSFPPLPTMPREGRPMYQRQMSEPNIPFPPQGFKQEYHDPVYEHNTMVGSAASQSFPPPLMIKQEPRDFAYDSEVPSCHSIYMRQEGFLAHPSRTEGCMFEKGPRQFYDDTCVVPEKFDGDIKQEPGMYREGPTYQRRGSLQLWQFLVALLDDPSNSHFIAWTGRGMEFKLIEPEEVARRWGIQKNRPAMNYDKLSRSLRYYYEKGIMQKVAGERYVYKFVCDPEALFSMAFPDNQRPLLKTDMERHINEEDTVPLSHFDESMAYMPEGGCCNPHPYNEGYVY
# Chain of SPIB (Q01892 whole entry): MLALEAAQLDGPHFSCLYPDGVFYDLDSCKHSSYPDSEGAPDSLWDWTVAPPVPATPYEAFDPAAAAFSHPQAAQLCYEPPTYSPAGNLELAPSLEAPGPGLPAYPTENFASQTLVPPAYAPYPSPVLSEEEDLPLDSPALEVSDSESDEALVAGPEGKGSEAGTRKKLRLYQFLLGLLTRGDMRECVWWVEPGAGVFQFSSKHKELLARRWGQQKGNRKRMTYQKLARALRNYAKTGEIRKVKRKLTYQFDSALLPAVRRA
# Chain of HSF1 (Q00613 whole entry): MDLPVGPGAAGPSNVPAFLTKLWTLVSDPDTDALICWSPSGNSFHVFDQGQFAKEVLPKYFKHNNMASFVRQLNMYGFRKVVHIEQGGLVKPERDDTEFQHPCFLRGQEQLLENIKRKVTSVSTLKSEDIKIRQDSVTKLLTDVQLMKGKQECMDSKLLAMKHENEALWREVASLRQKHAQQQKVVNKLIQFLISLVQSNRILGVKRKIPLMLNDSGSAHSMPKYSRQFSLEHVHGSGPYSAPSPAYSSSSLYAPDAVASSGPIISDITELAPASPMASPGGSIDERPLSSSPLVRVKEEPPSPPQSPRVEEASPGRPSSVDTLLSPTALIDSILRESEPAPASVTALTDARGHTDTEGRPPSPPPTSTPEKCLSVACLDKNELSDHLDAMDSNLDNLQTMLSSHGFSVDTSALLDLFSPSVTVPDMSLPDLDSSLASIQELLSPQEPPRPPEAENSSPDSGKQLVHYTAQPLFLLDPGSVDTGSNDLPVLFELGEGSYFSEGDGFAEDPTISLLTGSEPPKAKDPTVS
sequence,measurement,setting,value
ATCCAA,binding signal,[1],"1.15 fold enrichment (6-mer frequency, TF over GST control)"
same,binding signal,[2],"1.19 fold enrichment (6-mer frequency, TF over GST control)"
same,binding signal,[3],"1.18 fold enrichment (6-mer frequency, TF over GST control)"
same,binding signal,[4],"1.09 fold enrichment (6-mer frequency, TF over GST control)"
same,binding signal,[5],"1.2 fold enrichment (6-mer frequency, TF over GST control)"
same,binding signal,[6],"1.1 fold enrichment (6-mer frequency, TF over GST control)"
same,binding signal,[7],"1.11 fold enrichment (6-mer frequency, TF over GST control)"
same,binding signal,[8],"1.22 fold enrichment (6-mer frequency, TF over GST control)"
same,binding signal,[9],"1.14 fold enrichment (6-mer frequency, TF over GST control)"
same,binding signal,[10],"1.19 fold enrichment (6-mer frequency, TF over GST control)"
same,binding signal,[11],"1.13 fold enrichment (6-mer frequency, TF over GST control)"
same,binding signal,[12],"1.29 fold enrichment (6-mer frequency, TF over GST control)"
same,binding signal,[13],"1.12 fold enrichment (6-mer frequency, TF over GST control)"
same,binding signal,[14],"1.23 fold enrichment (6-mer frequency, TF over GST control)"
same,binding signal,[15],"1.16 fold enrichment (6-mer frequency, TF over GST control)"
same,binding signal,[16],"1.09 fold enrichment (6-mer frequency, TF over GST control)"
same,binding signal,[17],"1.28 fold enrichment (6-mer frequency, TF over GST control)"
same,binding signal,[18],"1.63 fold enrichment (6-mer frequency, TF over GST control)"
same,binding signal,[19],"1.18 fold enrichment (6-mer frequency, TF over GST control)"
